Test results as given in PubChem BioAssay (NCI).
Compounds without any hit were thinned out: in the full panel of roughly 83,000, 20% have a hit.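 Single-concentration screen, 48 h exposure, 96-well plates. Endpoint: percent growth. Below 10 = active.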

Key:
Test in all cases: NCI-60 one-dose screen, 48 h (100 = growth as untreated, 0 = no growth, -100 = all killed)
Settings in all cases: 10 µM unless noted
[1] = system: NCI-H23 lung
[2] = system: NCI-H226 lung
[3] = system: NCI-H322M lung
[4] = system: HOP-62 NSCLC
[5] = system: NCI-H460 lung
[6] = system: HOP-92 NSCLC
[7] = system: NCI-H522 lung
[8] = system: A549/ATCC NSCLC
[9] = system: 786-0 renal
[10] = system: COLO 205 colon
[11] = system: DU-145 prostate
[12] = system: K-562 leukemia
[13] = system: MALME-3M melanoma
[14] = system: MDA-MB-231 breast
[15] = system: RXF 393 renal
[16] = system: SF-268 CNS
[17] = system: SF-295 CNS
[18] = system: SF-539 CNS
[19] = system: UACC-257 melanoma
[20] = system: M14 melanoma

Measured: growth

CCCCCCCCCc1ccc(OC(C)=O)cc1
inactive: [1] 105% | [2] 99.7% | [3] 96.8% | [4] 113% | [5] 103% | [6] 98.2% | [7] 99.4% | [8] 98.9% | [9] 101% | [10] 113% | [11] 103% | [12] 101% | [13] 103% | [14] 110% | [15] 111% | [16] 101% | [17] 96.6% | [18] 92.8% | [19] 110% | [20] 99.5%

Cc1cc(C)cc(OCC(=O)O)c1
inactive: [1] 97% | [2] 91.4% | [3] 95.9% | [4] 95.5% | [5] 110% | [6] 109% | [7] 93.7% | [8] 104% | [9] 98.2% | [10] 119% | [11] 111% | [12] 93.3% | [13] 92.3% | [14] 106% | [15] 135% | [16] 114% | [17] 96.5% | [18] 96.2% | [19] 100% | [20] 102%

O=C1CSc2ccccc2N1
inactive: [1] 99.8% | [2] 111% | [3] 109% | [4] 101% | [5] 107% | [6] 83.9% | [7] 104% | [8] 96.5% | [9] 117% | [10] 108% | [11] 116% | [12] 122% | [13] 108% | [14] 115% | [15] 120% | [16] 104% | [17] 110% | [18] 129% | [19] 101% | [20] 113%

NCC(O)C(O)C(O)C(O)CO (stereo not given)
inactive: [1] 98.2% | [2] 93.4% | [3] 100% | [4] 91.4% | [5] 102% | [6] 80.7% | [7] 102% | [8] 78.4% | [9] 99.2% | [10] 101% | [11] 101% | [12] 103% | [13] 90.5% | [14] 91.9% | [15] 109% | [16] 96.2% | [17] 106% | [18] 101% | [19] 85% | [20] 93.9%

CCCC(=O)c1cccs1
inactive: [1] 95.3% | [2] 93.2% | [3] 112% | [4] 99.9% | [5] 105% | [6] 84.7% | [7] 107% | [8] 99.3% | [9] 92.1% | [10] 111% | [11] 109% | [12] 112% | [13] 107% | [14] 104% | [15] 102% | [16] 105% | [17] 95.7% | [18] 93.7% | [19] 92.5% | [20] 105%

CCNCC(C)(C)O
inactive: [1] 99.1% | [2] 105% | [3] 98% | [4] 100% | [5] 113% | [6] 84.4% | [7] 109% | [8] 96.1% | [9] 103% | [10] 113% | [11] 118% | [12] 111% | [13] 100% | [14] 94.9% | [15] 117% | [16] 119% | [17] 103% | [18] 102% | [19] 98.7% | [20] 95.5%

Oc1ccc(N=Cc2ccc(OCc3ccccc3)cc2)cc1
inactive: [1] 95.5% | [2] 102% | [3] 93.8% | [4] 109% | [5] 104% | [6] 97.5% | [7] 90.8% | [8] 112% | [9] 99.4% | [10] 103% | [11] 108% | [12] 120% | [13] 93.5% | [14] 92.5% | [15] 99.2% | [16] 103% | [17] 92% | [18] 105% | [19] 118% | [20] 104%

ClCC(Cl)[C@@H]1CC2C=CC1C2 (stereo not given in full)
inactive: [1] 102% | [2] 91.7% | [3] 108% | [4] 109% | [5] 113% | [6] 99.7% | [7] 99.6% | [8] 89.1% | [9] 94.4% | [10] 127% | [11] 113% | [12] 105% | [13] 102% | [14] 96.8% | [15] 105% | [16] 108% | [17] 91.3% | [18] 110% | [19] 105% | [20] 112%
